The source of these data is PubChem BioAssay (NCI).

About 83,000 compounds went through this panel and 20% of them were active in at least one assay; those are over-represented in the sample as a whole.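 Growth was measured after 48 h exposure to one concentration of compound in 96-well plates. Values under 10 count as active.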 Calls of active or inactive are those of the source.

In the first assay the test system is DU-145 prostate. Nature of the assay: NCI-60 one-dose screen, 48 h (100 = growth as untreated, 0 = no growth, -100 = all killed). The following applies: 10 µM unless noted.
In the case of `CCC/C(=N\NC(N)=O)C(OC)OC`, the growth is 96.2% (inactive).

Consider `COc1ccc2cc(Cn3cc[n+](Cc4ccc5ccccc5c4)c3)ccc2c1`, for which the growth was 52.2% (inactive).

With `Cn1c(=O)c2c(c3ccccc31)OC(N)=C(C#N)C21C(=O)c2ccccc2C1=O`, the growth is 107% (inactive).

In the case of `CN1CCN(c2ccc3c(c2)nc(NNC(=O)c2cnccn2)c2cccn23)CC1`, the growth was 27.3% (inactive).

Turning to `Cc1cc(C)c(-c2c(O)c(Br)c(-c3c(C)cc(C)c(Br)c3C)c(O)c2Br)c(C)c1Br`, the growth was 33.4% (inactive).

In the case of `CCN(CC)S(=O)(=O)c1ccc(S(=O)(=O)N2CCC[C@@H](C(=O)N3CCN(C(=O)OC(C)(C)C)CC3)C2)cc1`, the growth was 61.2% (inactive).

In the case of `O=C1/C=C/[C@@H](O)[C@@H]2C[C@@H](O)C[C@H]2/C=C/CCC[C@H](CCOCc2ccccc2)O1`, the growth was 12.6% (inactive).

Consider `COc1ccc(C2=Nc3c/c(=C\c4c(O)[nH]c5cc(Cl)ccc45)ccc3=N2)cc1`, for which the growth is 76.8% (inactive).

In the case of `CCCCCCCCCCCCCCCCCCOc1ccccc1CC(=O)NCC[N+]1(C)CCOCC1`, the growth is 65.5% (inactive).

For the compound `Cc1ccc(-c2cc(C(=O)N3N=C(c4ccc(N)cc4)CC3c3ccc(Cl)cc3)c3ccccc3n2)cc1` (centres undefined), the growth was 18.6% (inactive).

In the case of `O=C(CN1C(=O)/C(=C/c2ccco2)SC1=S)NCCc1c[nH]c2ccc(F)cc12`, the growth was 108% (inactive).

Regarding `CCN(CC)CCN(CCN(CC)CC)c1ccccc1`, the growth was 109% (inactive).

Take `COc1cc(C(=O)C(=O)c2cc(OC)c(O)c(OC)c2)cc(OC)c1O`: the growth is 119% (inactive).

Take `O=C(/C=C/c1ccc(Br)cc1)c1ccc(-n2cc(CN3CCN(c4cc5c(cc4F)c(=O)c(C(=O)O)cn5C4CC4)CC3)nn2)cc1`: the growth was 78.9% (inactive).

Another assay concerns K-562 leukemia. Described as above. The following applies: 10 µM unless noted.
On to `Fc1ccc(COc2ccc(Nc3ncnc4sc5c(c34)CCCC5)cc2)cc1`, for which the growth is 103% (inactive).

Take `COc1cc(C2Cc3ncccc3-c3[nH]c(=O)c4cccnc4c32)cc(OC)c1OC` (centres undefined): the growth is 16.3% (inactive).

Take `O=C(c1ccc(Cl)cc1Cl)N1c2ccccc2Sc2ccccc21`: the growth was -42.2% (active).

With `O=C(N/N=C/c1ccc([N+](=O)[O-])cc1)c1ccc2nc(-c3ccc(Cl)cc3)[nH]c2c1`, the growth was 9.68% (active).

In the case of `O=C(NCc1ccccc1O)c1cccc2ccccc12`, the growth was 55.1% (inactive).

In the case of `CC1=C(C(=O)n2c3ccccc3c3ccccc32)C(c2cccc([N+](=O)[O-])c2)C(C(=O)n2c3ccccc3c3ccccc32)=C(C)N1`, the growth is 95.8% (inactive).

Consider `COc1ccc(/C=C/C(=O)c2ccc(NC(=O)CSc3nnc(-c4cc(-c5ccccc5)nc5ccccc45)n3-c3ccccc3)cc2)cc1`, for which the growth was 88.8% (inactive).

Take `Cn1cc(-c2nc(-c3c[nH]c4ccncc34)cs2)c2cc(Br)ccc21`: the growth is -54.2% (active).

Turning to `C#Cc1cccc(Oc2ccc(NC(=O)CCl)cc2)c1`, the growth is 7.79% [8.25 µM] (active).

For `CC1(C)CC[C@]2(C(=O)N3CCOCC3)CC[C@]3(C)C(=CC[C@@H]4[C@@]5(C)C/C(=C/c6ccncc6)C(=O)C(C)(C)[C@@H]5CC[C@]43C)[C@@H]2C1`, the growth was 6.99% (active).

As for `CC(C)c1ccc(NC(=O)Nc2ccc(NC(=O)c3ccccc3N)cc2)cc1`, the growth is 18.2% (inactive).

On to `Cc1cc(C(=O)Nc2cc(Nc3ncccc3-c3ncnc4nc[nH]c34)ccc2F)cc(C(F)(F)F)c1`, for which the growth is 4.38% (active).

In the case of `COc1cc2c3c(n(CCCCNCCCn4c5c(c6cc(OC)c(OC)cc6c4=O)C(=O)c4cc6c(cc4-5)OCO6)c(=O)c2cc1OC)-c1cc2c(cc1C3=O)OCO2`, the growth was 85.7% (inactive).

For the compound `CNC(=O)c1c(NC(=O)c2ccc(C(C)(C)C)cc2)sc2c(CN(C)C)c(O)ccc12`, the growth was -29.3% (active).

As to `CCCCn1sc(=O)n(Cc2ccc(CNC(=O)OCc3ccc4c(Cl)cc(Cl)c(O)c4n3)cc2)c1=O`, the growth was 42.9% (inactive).

On to `O=C1Nc2ccc(F)cc2/C1=N/c1nnc(Sc2ccccc2)s1`, for which the growth is 79.7% (inactive).

For `N#Cc1c(N2CCOCC2)nc(=S)[nH]c1-c1ccccc1`, the growth is 93.4% (inactive).

As to `O=C(CSc1nnc2sc(Nc3cccc(Cl)c3)nn12)c1ccc(F)cc1`, the growth was 90.6% (inactive).

With `C=C(CO)[C@@H]1CC[C@]2(COC3CCCCO3)CC[C@]3(C)[C@H](CC[C@@H]4[C@@]5(C)C=C(C=O)C(=O)C(C)(C)[C@@H]5CC[C@]43C)[C@@H]12` (some centres undefined), the growth was -60.7% (active).

Take `COc1ccc(-c2cc(C(=O)N3N=C(c4ccc(N)cc4)CC3c3ccccc3)c3ccccc3n2)cc1` (centres undefined): the growth is 19.8% (inactive).

For the compound `COc1ccc(-c2cc(-c3cc(OC)c(OC)c(OC)c3)c(C#N)c(=O)n2CCCCCC(=O)NO)cc1`, the growth was 83% (inactive).

For `Cn1ccnc1C(=O)/C=C/c1ccc(C(=O)Nc2ccc(F)cc2)cc1`, the growth is 4.37% (active).

On to `C=C1C(=O)O[C@H]2[C@H]1CC/C(COC(=O)NCCCCCCCCNC(=O)OC/C1=C/CC[C@@]3(C)O[C@H]3[C@H]3OC(=O)C(=C)[C@@H]3CC1)=C\CC[C@@]1(C)O[C@@H]21`, for which the growth was -28.5% (active).

In the case of `C/C(C=O)=C\c1ccc2c(c1)OCO2`, the growth is 113% (inactive).

Take `COc1cccc(/C=C/C(=O)c2cc3c(N)c(C(=O)Nc4cccc(Cl)c4C)sc3nc2C)c1`: the growth is 11% (inactive).

As to `COC(=O)/C=C1/SC(=Nc2cccc(Cl)c2)N(CCc2c[nH]c3ccc(O)cc23)C1=O`, the growth is 5.71% (active).

For the compound `CCC/C(=N\NC(N)=O)C(OC)OC`, the growth is 118% (inactive).

In the case of `COc1ccc2cc(Cn3cc[n+](Cc4ccc5ccccc5c4)c3)ccc2c1`, the growth is 18.4% (inactive).

On to `Cn1c(=O)c2c(c3ccccc31)OC(N)=C(C#N)C21C(=O)c2ccccc2C1=O`, for which the growth is 111% (inactive).

`CN1CCN(c2ccc3c(c2)nc(NNC(=O)c2cnccn2)c2cccn23)CC1`: the growth is 14.5% (inactive).

As for `Cc1cc(C)c(-c2c(O)c(Br)c(-c3c(C)cc(C)c(Br)c3C)c(O)c2Br)c(C)c1Br`, the growth was 15.2% (inactive).

Turning to `CCN(CC)S(=O)(=O)c1ccc(S(=O)(=O)N2CCC[C@@H](C(=O)N3CCN(C(=O)OC(C)(C)C)CC3)C2)cc1`, the growth was 35% (inactive).

Take `O=C1/C=C/[C@@H](O)[C@@H]2C[C@@H](O)C[C@H]2/C=C/CCC[C@H](CCOCc2ccccc2)O1`: the growth is 10.2% (inactive).

In the case of `COc1ccc(C2=Nc3c/c(=C\c4c(O)[nH]c5cc(Cl)ccc45)ccc3=N2)cc1`, the growth was 48.8% (inactive).

Take `CCCCCCCCCCCCCCCCCCOc1ccccc1CC(=O)NCC[N+]1(C)CCOCC1`: the growth was 15.7% (inactive).

For the compound `Cc1ccc(-c2cc(C(=O)N3N=C(c4ccc(N)cc4)CC3c3ccc(Cl)cc3)c3ccccc3n2)cc1` (centres undefined), the growth was 7.72% (active).

For `O=C(CN1C(=O)/C(=C/c2ccco2)SC1=S)NCCc1c[nH]c2ccc(F)cc12`, the growth is 101% (inactive).

For `CCN(CC)CCN(CCN(CC)CC)c1ccccc1`, the growth was 93% (inactive).

On to `COc1cc(C(=O)C(=O)c2cc(OC)c(O)c(OC)c2)cc(OC)c1O`, for which the growth is 122% (inactive).

With `O=C(/C=C/c1ccc(Br)cc1)c1ccc(-n2cc(CN3CCN(c4cc5c(cc4F)c(=O)c(C(=O)O)cn5C4CC4)CC3)nn2)cc1`, the growth was 51.5% (inactive).
